Screens: PubChem, Emory University Molecular Libraries Screening Center
The full list was thinned out, with hits kept by preference.
14-3-3g Raf: modulators of 14-3-3 gamma protein binding, primary screen, biochemical, fluorescence polarization; 14-3-3 protein gamma (Homo sapiens), P61981; FP, 14-3-3gamma / TMR-pS259-Raf peptide binding; inhibition, % at 40 µM; 160,000 tested, 0.19% active; AID 422, 2006; in the data active = inhibition above about 30%;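 note: 0% = protein plus tracer without compound and 100% = blank with tracer alone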
Target sequence (P61981 whole entry, looked up): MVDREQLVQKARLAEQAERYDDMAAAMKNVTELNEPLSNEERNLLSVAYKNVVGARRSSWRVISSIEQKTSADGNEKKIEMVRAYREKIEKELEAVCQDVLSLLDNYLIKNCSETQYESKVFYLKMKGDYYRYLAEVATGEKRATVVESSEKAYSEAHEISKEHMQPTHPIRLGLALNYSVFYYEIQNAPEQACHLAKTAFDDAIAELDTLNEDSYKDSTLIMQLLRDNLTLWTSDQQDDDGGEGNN
Active calls of the source: *; + = active, no number.

SMILES | 14-3-3g Raf
Cc1cc(C)c(C#N)c(SCc2nc3ccccn3c2Br)n1 | -6
CCOc1cc([N+](=O)[O-])cc(C=Nc2cccc(NC(=O)c3ccccc3)c2)c1O | -74
c1ccc(-c2nnc(-c3ccccc3)o2)cc1 | -13
Cc1cccc(NC(=O)C2CCN(C(=O)c3ccccc3C)CC2)c1 | 1
CSc1nnc2c(n1)OC(c1ccncc1)Nc1ccccc1-2 (stereo not given) | -7
Cc1ccc(N2C(=O)c3cccc4c(Cl)ccc(c34)C2=O)cc1 | -35
CC(=O)Nc1ccc(Nc2ccccc2)c2c1C(=O)c1ccccc1C2=O | -15
O=C(CCn1nc(-c2ccc(Cl)cc2)c2ccccc2c1=O)N1CCC(Cc2ccccc2)CC1 | -7
COC(=O)Cn1c2ccccc2c2nc3ccccc3nc21 | -5
O=[N+]([O-])c1cc(C2SCCN2S(=O)(=O)c2ccc3ccccc3c2)ccc1Cl (stereo not given) | -2
O=[N+]([O-])c1cc(Cc2ccccc2Cl)cc(C=Nc2ccc(N3CCOCC3)cc2)c1O | -81
CCOC(=O)c1cnc2c(OC)cccc2c1Nc1cc(C(=O)O)ccc1C | -9
Sc1sc(-c2ccccc2)cc1C=Nc1ccccc1 | -181
CC(=O)CSc1n[nH]c(=O)[nH]c1=O | -1
CCN1/C(=C/c2ccc3cc(OC)ccc3[n+]2CC)Sc2ccc(C)cc21 | 42*
C=CCSc1nnc2c(n1)OC(c1ccncc1)Nc1ccc(Br)cc1-2 (stereo not given) | -25
COc1cccc(C2C3=C(CC(C)(C)CC3=O)Nc3nc(SCc4cccc(C)c4)[nH]c(=O)c32)c1 (stereo not given) | 3
Cc1ccc(CSc2nnc3c(n2)OC(c2cccc(C)n2)Nc2ccccc2-3)cc1 (stereo not given) | 32*
CCc1ccc(CNC(=O)CSCc2ccccc2Cl)cc1 | -3
Cc1cccc(N2CCN(C(=O)Cn3ccc4ccccc4c3=O)CC2C)c1 (stereo not given) | 2
CSc1nnc2c(n1)OC(c1ccsc1)Nc1ccccc1-2 (stereo not given) | -3
O=C(Cn1cc2c(n1)CCCC2)NCc1ccccn1 | 67*
CCSc1nnc2c(n1)OC(c1ccc(OC)c(Br)c1)N(C(C)=O)c1ccccc1-2 (stereo not given) | -13
Cc1cccc(OCC(=O)Nc2ncc(Cc3ccccc3Cl)s2)c1 | -15
COc1ccc(NC(=O)C(CCSC)N2C(=O)C3C4c5ccccc5C(c5ccccc54)C3C2=O)cc1 (stereo not given) | -161
SMILES | 14-3-3g Raf
O=C(NCC1OCCc2ccccc21)c1ccccc1Cl (stereo not given) | 4
CCCCSc1nnc2c(n1)OC(c1cc(OC)c(OC)c(OC)c1)Nc1ccccc1-2 (stereo not given) | 42*
CCCCCn1c(N)c(C#N)c2nc3ccccc3nc21 | -7
O=C(O)c1ccc(N2CCOCC2)c([N+](=O)[O-])c1 | -6
Clc1ccc(-c2nc3ncccn3c2Nc2ccc3c(c2)OCO3)cc1 | -7
O=C(C1CC1)N1CCc2cc(S(=O)(=O)NC3CCCc4ccccc43)ccc21 (stereo not given) | -11
O=C1c2ccccc2-c2onc3ccc(NCCCn4ccnc4)c1c23 | 2
Cc1cccc(NC(=O)c2ccc3c(c2O)C(=O)c2ccccc2C3=O)c1 | -16
COCCOC(=O)C1=C(C)NC(=O)NC1c1c(OC)ncnc1OC (stereo not given) | -7
CCOC(=O)CNC(=O)c1cc(C(=O)OC)cc([N+](=O)[O-])c1 | -3
Oc1ccc2ccccc2c1C=Nc1cccn2cc(-c3ccccc3)nc12 | 93*
O=C(CSc1nnc2ccccn12)Nc1ccc2ccccc2c1 | 1
Nc1nc(N)nc(-c2ccccc2)n1 | -1
CCn1c(CSc2nnc3ccccn23)nc2cc(C(=O)O)ccc21 | 139*
COc1ccccc1CNC(=O)C1c2cc(OC)c(OC)cc2C(=O)N(C)C1c1ccc(SC)cc1 (stereo not given) | -9
COc1ccc(NC(=O)c2cc3c(CO)cnc(C)c3oc2=Nc2ccccc2OC)c(OC)c1 | 1
O=C1c2cccc3c(O)ccc(c23)C(=O)N1c1ccc(Cl)cc1 | 96*
CC(C)(C)C(=O)Nc1c[nH]c(=O)[nH]c1=O | -6
CCCOc1c(Br)cc(C2C3=C(CCCC3=O)N(CC)C3=C2C(=O)CCC3)cc1OCC | -10
CSc1ccc(-c2nc3ncccn3c2Nc2ccccc2C)cc1 | -32
S=c1[nH]c(-c2ccc(Br)cc2)cn1-c1ccc(Cl)cc1 | -2
OC(CCl)Cn1c2ccccc2c2ccccc21 (stereo not given) | 8
CCSc1nnc2c(n1)OC(c1ccc(N(CC)CC)cc1)Nc1ccccc1-2 (stereo not given) | 39*
Cn1c(=O)cc2c3c(c(N4CCOCC4)ccc31)C(=O)c1ccccc1-2 | 33*
CSc1nc2sc3c(c2c(=O)n1CCc1ccccc1)CCC3 | -15
O=C1c2cccc3c(N4CCCCC4)ccc(c23)C(=O)N1c1ccccc1 | 4
